Consider 34 molecules from PubChem BioAssay (NCI).

The nature of assay [1]: NCI Yeast Anticancer Drug Screen. Data for the rad50 strain (AID 155).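 Further: 0% = growth of vehicle-only cultures of the same strain.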 Particulars: S. cerevisiae rad50 strain growth inhibition; at 50.0 µM; stronger effect = higher value. In a few lines: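 Cells are treated with compound, grown, and their growth is then scored against vehicle-only cultures of the same repair-deficient yeast strain.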
A short description of assay [2]: NCI Yeast Anticancer Drug Screen. Data for the mec2-1 strain (AID 157). The following applies: S. cerevisiae mec2-1 strain, at 50.0 µM, stronger effect = higher value. In a few lines:
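Compounds were applied to mec2-1 yeast cells. Their growth was then compared with that of vehicle-treated cultures to give growth inhibition.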

Assay [3] is described as follows: NCI Yeast Anticancer Drug Screen. Data for the sgs1 mgt1 strain (AID 161).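 Further: 0% = growth of cultures given vehicle only.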 The following applies: S. cerevisiae sgs1 mgt1 strain, at 50.0 µM, stronger effect = higher value. In a few lines:
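This yeast growth screen uses a strain with defined DNA-repair lesions; compound-treated growth is compared with vehicle-treated growth.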

Assay [4] in a line: NCI Yeast Anticancer Drug Screen. Data for the cln2 rad14 strain (AID 165).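 Further: 0% = growth equal to vehicle treated cultures.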 The following applies: S. cerevisiae cln2 rad14 strain, at 50.0 µM, stronger effect = higher value. Summed up:
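Strain: cln2 rad14 yeast, altered in cell cycle control and DNA damage repair. Read-out: growth inhibition vs vehicle.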

Assay [5] is described as follows: NCI Yeast Anticancer Drug Screen. Data for the bub3 strain (AID 167). Particulars: S. cerevisiae bub3 mutant strain, at 50.0 µM, stronger effect = higher value. Summed up: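 Part of a panel of yeast mutants defective in DNA damage repair or cell cycle regulation. Each strain is grown with compound, and inhibition is calculated relative to solvent-treated cultures.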
Assay [6] is described as follows: NCI Yeast Anticancer Drug Screen. Data for the mlh1 rad18 strain (AID 175). Particulars: S. cerevisiae mlh1 rad18 strain growth inhibition; at 50.0 µM; stronger effect = higher value. In a few lines: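 A repair-deficient yeast strain is exposed to test compound, and growth is scored relative to vehicle-treated controls.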

The panel holds about 79,000 compounds, 15% with a hit somewhere; the sample as a whole holds those more often. Values without a mark were called inactive. Calls of active or inactive are those of the source. No stated cut-off is given here; in the data, active means growth inhibition above about 70%; inactive means the rest.

With `CCOC(=O)c1ccc(N2C(=S)N(C(=O)c3ccccc3)C(=Nc3ccccc3)C2=Nc2ccccc2)cc1`, the growth inhibition in assay [1] was 11.2%; in assay [2] it was 3.15%; in assay [3], 5.25%; in assay [4], 1.35%; in assay [5], 3.85%; in assay [6] it was -37.4%.

As to `OCc1ccccc1F`, the growth inhibition is -42.4% in assay [1]; -34% in assay [2]; -20.6% in assay [3]; -15.3% in assay [4]; -15.1% in assay [5]; -36.2% in assay [6].

In the case of `O=C(O)CCSSCCCS(=O)O`, the growth inhibition in assay [1] is -26.6%; in assay [2], -3%; in assay [3], 36%; in assay [4], 18.9%; in assay [5], 0.45%; in assay [6] it was -2.2%.

As for `O=C(O)CCc1ccc2c(c1)C(=O)CC2`, the growth inhibition in assay [1] was -35%; in assay [2], -27.9%; in assay [3] it was -23.2%; in assay [4] it was -16.1%; in assay [5], -3.95%; in assay [6], -37.4%.

On to `O=C1/C(=C/c2ccccc2)CN(C(=O)/C=C/c2ccccc2)C/C1=C\c1ccccc1`, for which the growth inhibition in assay [1] was -23.6%; in assay [2] it was -19.8%; in assay [3] it was -52%; in assay [4] it was -8.15%; in assay [5], -11.6%; in assay [6], -33.2%.

For the molecule `Cc1ccc(SC(C)/C=C/NNC2=NC(c3ccccc3)C(c3ccccc3)=NN2)cc1` (centres undefined), the growth inhibition in assay [1] was 35.2%; in assay [2] it was 10.2%; in assay [3], 6.05%; in assay [4], 30.4%; in assay [5] it was 13.7%; in assay [6] it was 24.1%.

As to `O=C(O)c1ccc(NC(=S)Nc2ccc(C(=O)O)cc2)cc1`, the growth inhibition is -13.5% in assay [1]; -0.15% in assay [2]; 19.9% in assay [3]; -7.4% in assay [4]; -6.15% in assay [5]; -22.9% in assay [6].

On to `Cc1[nH]nc2c1NC(=O)OC2`, for which the growth inhibition in assay [1] was -3.1%; in assay [2] it was -1.1%; in assay [3], 1.5%; in assay [4], -23.4%; in assay [5] it was -8.15%; in assay [6], 2.45%.

On to `CS(=O)(=O)OCC1NC(=O)C(COS(C)(=O)=O)NC1=O` (centres undefined), for which the growth inhibition is -10.4% in assay [1]; 2.8% in assay [2]; -3.15% in assay [3]; 2% in assay [4]; -0.65% in assay [5]; 3.7% in assay [6].

As to `Cc1cc(N=C2C=CC(=O)C=C2)ccc1O`, the growth inhibition in assay [1] is 40.5%; in assay [2], 21.6%; in assay [3], 30.4%; in assay [4], 10.2%; in assay [5] it was 15.9%; in assay [6], 25.6%.

In the case of `Nc1nc(SCc2ccc(F)cc2)c2[nH]cnc2n1`, the growth inhibition was 16.8% in assay [1]; 9.35% in assay [2]; 12.6% in assay [3]; -8.8% in assay [4]; 12.8% in assay [5]; -21.9% in assay [6].

As for `COc1cc(-c2c(C)oc(C)c2C(C)=O)ccc1OCc1ccccc1`, the growth inhibition is 9.6% in assay [1]; -1.95% in assay [2]; -9.1% in assay [3]; 11.8% in assay [4]; 14.8% in assay [5]; 14.4% in assay [6].

Take `C/C(C(=O)O)=C(\C)c1ccccc1`: the growth inhibition is -0.7% in assay [1]; -0.75% in assay [2]; -0.9% in assay [3]; -15.6% in assay [4]; 2.1% in assay [5]; 5.2% in assay [6].

Turning to `C/C(=N\O)c1cccs1`, the growth inhibition was 3.8% in assay [1]; -4.05% in assay [2]; -6% in assay [3]; -8.9% in assay [4]; -0.25% in assay [5]; -1.4% in assay [6].

In the case of `Cc1cc2ncn(C3OC(CO)C(O)C3O)c2cc1C` (centres undefined), the growth inhibition in assay [1] is -2.7%; in assay [2], 8.35%; in assay [3], -8.25%; in assay [4] it was 21.5%; in assay [5] it was -8.2%; in assay [6], 2.65%.

In the case of `CC(=O)C[n+]1ccccc1Sc1ccc(Cl)cc1`, the growth inhibition in assay [1] is 12.6%; in assay [2], -9.25%; in assay [3] it was 14.1%; in assay [4] it was 19.1%; in assay [5], 3.55%; in assay [6], 56.7%.

Turning to `FC(F)(F)c1cc(-c2ccc(C3Nc4ccccc4-n4cccc43)o2)cc(C(F)(F)F)c1` (centres undefined), the growth inhibition in assay [1] is 11.7%; in assay [2] it was -23.4%; in assay [3], 24.2%; in assay [4], 6.65%; in assay [5], 25.4%; in assay [6] it was 30.3%.

Regarding `COC(=O)NC(c1ccccc1)C(C)I` (centres undefined), the growth inhibition in assay [1] was 7.3%; in assay [2], -0.6%; in assay [3] it was -2.85%; in assay [4], -9.65%; in assay [5], 3.25%; in assay [6], 12.3%.

As for `O=C(CC(C(=O)c1ccsc1)c1cccs1)c1cccs1` (centres undefined), the growth inhibition in assay [1] was 50.9%; in assay [2] it was 14.2%; in assay [3] it was 57.3%; in assay [4], 36.4%; in assay [5], 59.6%; in assay [6], 33.8%.

As for `C1=C(c2ccccc2)CCCC1`, the growth inhibition in assay [1] was 17.1%; in assay [2] it was 3.55%; in assay [3], 4.2%; in assay [4] it was 14.4%; in assay [5], -9.4%; in assay [6], 4.45%.

For the molecule `CC(=O)OCC(C)Cc1ccccc1` (centres undefined), the growth inhibition in assay [1] is 6.35%; in assay [2], 13.8%; in assay [3], -0.25%; in assay [4], 8.2%; in assay [5], 1.9%; in assay [6] it was -2.25%.

`c1ccc(-c2cc(-c3ccncc3)cc(-c3ccncc3)n2)cc1`: the growth inhibition in assay [1] is 3.85%; in assay [2], -21%; in assay [3] it was 9.4%; in assay [4], 18.6%; in assay [5], -1.9%; in assay [6], -85.2%.

Take `COc1ccc(CCNC(=S)NCCc2ccc(OC)cc2)cc1`: the growth inhibition in assay [1] is 11.8%; in assay [2], 12.8%; in assay [3] it was -1.4%; in assay [4] it was -28%; in assay [5], -7.25%; in assay [6], -21%.

Turning to `Cc1cc(N=Nc2ccccc2)c2cccnc2c1N`, the growth inhibition in assay [1] is -3.85%; in assay [2], -4.2%; in assay [3] it was -7.5%; in assay [4], 11.6%; in assay [5] it was -5.15%; in assay [6], 14.7%.

Regarding `Nc1nc2ncn(COC(CO)CO)c2c(=O)[nH]1`, the growth inhibition in assay [1] is 7%; in assay [2], 6.9%; in assay [3], -2.3%; in assay [4], 18.6%; in assay [5], 0.85%; in assay [6], 20.1%.

In the case of `Cc1cc(OC(=O)Nc2cccc(Cl)c2C)ccc1[N+](=O)[O-]`, the growth inhibition in assay [1] is 1.35%; in assay [2], 53.4%; in assay [3], 25.6%; in assay [4], 3.95%; in assay [5], 48.9%; in assay [6] it was 1.7%.

In the case of `CCOC(=O)CNC(=O)CCC(=O)OC`, the growth inhibition in assay [1] was -11%; in assay [2], -4.8%; in assay [3], 17.4%; in assay [4], -10.6%; in assay [5] it was 5.55%; in assay [6], -9.1%.

On to `COCCNC(C)=O`, for which the growth inhibition in assay [1] is 13.8%; in assay [2], 0.7%; in assay [3], 12%; in assay [4], -17.1%; in assay [5], -11.2%; in assay [6], 3.7%.

In the case of `O=C(O)C1CSC(c2ccccc2O)N1` (centres undefined), the growth inhibition is -17.6% in assay [1]; -2.75% in assay [2]; -4.6% in assay [3]; -26.9% in assay [4]; 5.4% in assay [5]; -8.75% in assay [6].

`C#CCOC(=O)C(N)CS` (centres undefined): the growth inhibition in assay [1] was -6.95%; in assay [2] it was -20.3%; in assay [3] it was -13.6%; in assay [4], 9.8%; in assay [5] it was -4.4%; in assay [6] it was -13.7%.

In the case of `O=C(O)C(=Cc1cccc2ccc3ccccc3c12)C(=O)O`, the growth inhibition in assay [1] is -8.7%; in assay [2], -17.2%; in assay [3] it was -4.8%; in assay [4], -4.45%; in assay [5], -1.8%; in assay [6], -6.2%.

`O=P(c1ccccc1)(c1ccccc1)C(O)c1ccncc1` (centres undefined): the growth inhibition was 1.8% in assay [1]; -17.2% in assay [2]; -0.15% in assay [3]; 10.9% in assay [4]; -23% in assay [5]; -10.9% in assay [6].

As for `CC(=O)N/N=C1\NN(C(C)=O)C2(S1)C(=O)Nc1ccccc12` (centres undefined), the growth inhibition in assay [1] was 7.7%; in assay [2], 52%; in assay [3] it was 68.8%; in assay [4], 78.5% (active); in assay [5], 51.8%; in assay [6], 33.1%.

`NC(C(=O)O)c1ccc(C(=O)O)cc1` (centres undefined): the growth inhibition in assay [1] was 30.7%; in assay [2], 15.6%; in assay [3] it was -5.55%; in assay [4], 18.8%; in assay [5], -7.6%; in assay [6] it was 20.5%.
